# Compound activity from PubChem BioAssay.
# The list is not random: actives were taken first. Their share in the collection is about 3.1%.
# ARNT TACC3 PPI: ARNT/TACC3 interaction disruption | AlphaScreen His-ARNT PAS-B/GST-TACC3 binding, luminescence; TACC3 fragment carries E629A point mutation | inhibition, % at 9.99 µM | 0.66% of 390,000 active;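 active means mean inhibition of replicates at least 50% and at least half of replicates each reaching 50%; inconclusive means half or more replicates reach 50% but mean below 50%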;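 further: 0% = complete ARNT plus TACC3 wells and 100% = ARNT alone without TACC3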
# HIF activator: HIF pathway transcriptional activation | AID 1910 | 0.32% of 300,000 active | activation, % at 7.5 µM (by protocol) | U2OS HRE-luciferase reporter, luminescence; normalized: DMSO 0%, desferrioxamine 100%;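 active means mean activation of at least 10% of the iron chelator positive control signal, with at least half of replicates also reaching 10%; inconclusive means mean and replicate majority disagree about reaching 10%; inactive means mean and most replicates under 10%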
# HSP90 refold inh: HSP90 refolding inhibition in rabbit reticulocyte lysate | luciferase refolding luminescence, 3 h | inhibition, % at 5.6 µM | 0.91% of 290,000 active;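 active means inhibition above the screen-wide mean plus 3 SD, computed separately per campaign, cut at about 16% in these data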;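 further: 0% = DMSO wells and 100% = 60 µM geldanamycin wells; inhibitors lower the luminescence because luciferase stays unfolded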
# HSF-1 act: increases HSF-1 driven luciferase reporter signal | NIH3T3-HGL HSF-1 luciferase reporter, MG132, 8 h; 100% = twice DMSO control signal | 1.7% of 300,000 active | activation, % at 9 µM;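 active means mean replicate activation of at least 50% with a set share of replicates each reaching 50%; inconclusive means only one of those two conditions met; inactive means mean below 50% and too few replicates reaching it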;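 further: 0% = median of the neutral control wells and 100% = twice that signal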
# HSF1 inh: HSF1 inhibition; activity change, negative = inhibition, % at 7.5 µM (by protocol); AID 2098; NIH3T3-HGL HSE-luciferase, MG132-induced, luminescence 8 h; stronger effect = lower value; 0.77% of 300,000 active;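 active means more than half of replicate wells show activity change below -50%, luminescence cut by over half; inconclusive means some wells, but at most half, below -50%; inactive means no replicate well below -50%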;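 further: luciferase reports HSF-1 transcriptional activity via heat shock element; 0% = median of DMSO wells and -100% = zero luminescence signal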
# * = called active by the depositor; ? = inconclusive; nt = no result given.
SMILES,ARNT TACC3 PPI,HIF activator,HSP90 refold inh,HSF-1 act,HSF1 inh
CCOc1ccc(NC(=O)C(C)Sc2nnnn2C)cc1 (stereo not given),-2,1,2,-3,-4
Cc1ccc(-c2nn[nH]n2)o1,2,0,1,-70,-58*
O=C(Cc1ccccc1)Nc1ccc(NC(=O)c2ccco2)cc1Cl,1,0,9,-63,-56*
COC(=O)c1ccccc1NC(=O)CSc1nnc(C(CO)NC(=O)c2ccccc2)n1C (stereo not given),4,0,0,-77,-71*
CCOc1ccc2nc(NC(=O)c3ccoc3C)sc2c1,4,-1,28*,0,-7
CCSS(=O)(=O)c1cccc2cccnc12,65*,0,7,24,25
CC(C)CC#Cc1cnc2c(c1)C(=O)N([C@H](C)CO)C[C@H](C)[C@H](CN(C)S(=O)(=O)c1cn(C)cn1)O2,14,nt,nt,nt,nt
O=C(OCC(=O)N1CCN(C(=O)c2ccco2)CC1)c1sc2cc(F)ccc2c1Cl,-5,0,-1,-66,-55*
CCCN1C[C@H](C)[C@@H](OC)CN(C)C(=O)c2ccc(NC(=O)c3ccc(F)cc3)cc2OC[C@@H]1C,3,nt,nt,nt,nt
Cc1ccc(O)c(NC(=O)c2cc([N+](=O)[O-])ccc2Cl)c1,7,2,0,1,-7
COc1ccccc1-c1cc(C(F)(F)F)nc(S(=O)(=O)CCCC(=O)NC(C)C)n1,0,24*,2,172*,105
Nc1ccc2c(c1)OC1(CCCC1)O2,4,-6,5,-91,-89*
COc1ccc(/C=N/Nc2nnc(C)n2N)cc1OC(C)=O,1,0,3,80*,40
O=C(N/N=C/c1ccc(-c2cccc([N+](=O)[O-])c2)o1)c1ccccc1O,-16,0,1,58*,25
COc1ccccc1N=Nc1ccc(O)c2ncccc12,66*,11*,12,-79,-78*
CO[C@@H](CN(C)C(=O)c1cnccn1)[C@H](C)CN([C@H](C)CO)S(=O)(=O)c1ccc(F)cc1,-1,nt,nt,nt,nt
CCc1ccc(C2=NN(S(C)(=O)=O)C(c3cccs3)C2)cc1 (stereo not given),-5,3,2,70*,48
CCN(CC)CCCC(C)Nc1c2ccc(Cl)cc2nc2ccc(OC)cc12 (stereo not given),nt,nt,4,nt,nt
C[C@H]1CN([C@@H](C)CO)C(=O)c2cc(N(C)C)ccc2O[C@H]1CN(C)C(=O)Nc1ccc2c(c1)OCO2,9,nt,nt,nt,nt
C/C=C/c1cnc2c(c1)C(=O)N([C@@H](C)CO)C[C@H](C)[C@@H](CN(C)Cc1cncnc1)O2,-7,nt,nt,nt,nt
Cc1ccsc1/C=C/c1ccc2cccc(O)c2n1,11,1,2,71*,46
Cc1cc(=O)[nH]c(N/N=C/c2ccccc2Cl)n1,-13,1,-3,4,-1
C[C@@H]1CCCCO[C@@H](CN(C)Cc2ccccc2)[C@@H](C)CN([C@H](C)CO)C(=O)c2cc(NS(=O)(=O)c3cn(C)cn3)ccc2O1,-23,nt,nt,nt,nt
O=C(O)CSc1cc(NS(=O)(=O)c2ccc(Br)cc2)c2ccccc2c1O,97*,1,16,114*,59
O=C(COc1ccccc1)N1CCCC1,2,0,-1,-10,-1
SMILES,ARNT TACC3 PPI,HIF activator,HSP90 refold inh,HSF-1 act,HSF1 inh
COc1ccc(/C=N/Nc2nc(=O)[nH]nc2C)cc1[N+](=O)[O-],nt,0,-4,13,2
CCCc1[nH]nc2c1C(c1cc(OC)ccc1F)C(C#N)=C(N)O2 (stereo not given),1,0,3,74*,30
COc1ccc(C(=O)c2coc3ccc(O)c(CN4CCOCC4)c23)cc1,nt,0,4,6,1
CCOC(=O)Cn1c(=O)oc2cc(S(=O)(=O)N3CCN(C(=O)c4ccco4)CC3)ccc21,-4,-1,0,71*,30
COc1ccc2cc3c(N)nn(C(=O)c4ccccc4Cl)c3nc2c1,29,3,-4,-63,-51*
C/C=C/c1cnc2c(c1)C(=O)N([C@H](C)CO)C[C@@H](C)[C@H](CN(C)Cc1ccccc1F)O2,-2,nt,nt,nt,nt
Cc1cc(C)cc(NC(=O)c2ccc(CSc3nnc(C)s3)cc2)c1,-7,1,-1,69*,38
COc1cc(/C=C/C(=O)c2ccc3c(c2)OCCO3)cc(Br)c1OCC(=O)N(C)C,nt,25*,2,243*,191
CCC(N=c1cc(-c2ccc(OC)cc2)oc2ccc(C)cc12)C(=O)O (stereo not given),2,1,3,59*,32
COc1ccc(-c2nc(C#N)c(N3CCCCCC3)o2)cc1,27,0,3,-2,1
O=C(C[C@H]1CC[C@H]2[C@@H](COC[C@@H](O)CN2C(=O)c2ccccc2F)O1)NCc1ccc(-c2ccccc2)cc1,-2,nt,nt,nt,nt
Cc1nnc(N/N=C/c2ccc([N+](=O)[O-])cc2)n1N,13,3,0,39,20
COc1ccc(N2C(=O)CC(NNc3ncc(Cl)cc3Cl)C2=O)cc1 (stereo not given),68*,0,7,-70,-60*
COc1ccc(C(=O)Cc2cc3ccccc3oc2=O)cc1,-11,2,0,56*,48
CCC1CCCCN1S(=O)(=O)c1ccc2c(c1)CCN2C(=O)C1CCC1 (stereo not given),nt,-1,1,-26,-16
Clc1ccc(CSc2ccc(-c3ccccn3)nn2)cc1,12,24*,0,8,13
CN1CCN(C(=O)C[C@H]2CC[C@H]3[C@@H](COC[C@H](O)CN3Cc3cccc(Cl)c3)O2)CC1,13,nt,nt,nt,nt
COc1cccc(C(=O)NNC(=S)NC2CCCCC2)c1,0,1,-3,28,10
CC1CCC2C(=O)N(c3ccc(C(=O)Oc4cccc5cccnc45)cc3)C(=O)C2C1 (stereo not given),49*,0,0,11,23
O=C(CN1C(=O)NC2NC(=O)NC21)N/N=C/c1ccccc1O (stereo not given),66*,0,-1,-3,-5
O=C(C[C@H]1C=C[C@@H](NC(=O)Cc2cccnc2)[C@@H](CO)O1)Nc1ccccc1,3,nt,nt,nt,nt
Cn1c2c(c(=O)n(C)c1=O)C(c1ccccc1Cl)C(C#N)=C(N)O2 (stereo not given),-2,0,4,-4,-8
Cc1cc(N/C=C/C(=O)c2cccs2)ccc1F,-1,4,3,64*,37
O=C(Nc1ccc2c(c1)[C@@H]1C[C@H](CC(=O)N3CCc4ccccc4C3)O[C@H](CO)[C@@H]1O2)C1CCC1,0,nt,nt,nt,nt
COc1ccc(NC(=O)Nc2ccc3c(c2)C(=O)N([C@@H](C)CO)C[C@@H](C)[C@@H](CN(C)C(=O)Cc2ccccc2)OCCCC[C@@H](C)O3)cc1,-1,nt,nt,nt,nt
Cn1nc(C(=O)NCc2ccc(F)cc2)c2c1-c1ccccc1S(=O)(=O)C2,-5,0,-2,20,10
